Holding throughout (format): functional
In assay [1] the target is Solute carrier family 2, facilitated glucose transporter member 1 (Homo sapiens) (UniProt P11166). Kind of assay: ST_JUDE_LEISH: Cytotoxicity at 2uM final concentration against transgenic Leishmania Mexicana promastigotes LmGLUT1 that are glucose transport deficient and complemented with the human glucose transporter GLUT1. Activity is measured by DNA content using SYBR green in vitro.

The target of assay [2] is Hexose transporter 1 (Plasmodium falciparum) (UniProt O97467). In words: ST_JUDE_LEISH: Cytotoxicity at 2uM final concentration against transgenic Leishmania Mexicana promastigotes LmPfHT that are glucose transport deficient and complemented with the Plasmodium falciparum hexose transporter. Activity is measured by DNA content using SYBR green in vitro.
In assay [3] the target is Glucose transporter (Leishmania mexicana) (UniProt O61059). In words: ST_JUDE_LEISH: Cytotoxicity at 2uM final concentration against transgenic Leishmania Mexicana promastigotes LmGT2 that are glucose transport deficient and complemented with the L. Mexicana glucose transporter 2. Activity is measured by DNA content using SYBR green in vitro.

Results on 15 compounds are retold here after ChEMBL document CHEMBL3433997, “St. Jude Leishmania screening dataset” (2016).

Chain of Solute carrier family 2, facilitated glucose transporter member 1 (Homo sapiens) (P11166 whole entry): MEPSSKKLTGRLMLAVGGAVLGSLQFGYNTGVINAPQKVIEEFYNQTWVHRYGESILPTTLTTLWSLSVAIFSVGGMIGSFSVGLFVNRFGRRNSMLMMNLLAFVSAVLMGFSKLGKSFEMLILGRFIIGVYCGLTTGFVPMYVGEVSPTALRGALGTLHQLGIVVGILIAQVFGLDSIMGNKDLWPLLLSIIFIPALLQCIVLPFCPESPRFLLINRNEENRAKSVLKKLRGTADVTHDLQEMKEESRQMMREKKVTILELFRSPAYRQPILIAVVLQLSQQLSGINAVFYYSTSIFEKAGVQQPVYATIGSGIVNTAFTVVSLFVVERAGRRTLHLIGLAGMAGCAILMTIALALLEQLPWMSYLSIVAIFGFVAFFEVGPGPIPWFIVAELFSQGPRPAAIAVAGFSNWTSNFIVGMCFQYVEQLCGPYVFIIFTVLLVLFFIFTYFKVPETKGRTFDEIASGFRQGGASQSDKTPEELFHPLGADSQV

In the case of `O=[N+]([O-])c1ccc(N/C(=N\c2ccccc2Br)NC2CCCc3ccccc32)c(O)c1` (stereo not given), the inhibition in assay [1] was 0.73%; in assay [2], -1.02%; in assay [3] it was -1.9%.

Regarding `Cc1ccccc1C1CCN(C2CCC(NC(=O)/C=C/c3ccc(C#N)cc3)CC2)CC1` (stereo not given), the inhibition in assay [1] is 3.43%; in assay [2], 4.49%; in assay [3], 5.03%.

As to `CC1(C)NC(N)=NC(=N)N1OCCSCCON1C(=N)N=C(N)NC1(C)C`, the inhibition in assay [1] was -0.9%; in assay [2], 0.07%; in assay [3] it was -0.26%.

For the compound `CCCCCCC(N)c1ccc(OCCCOc2ccc(C(N)CCCCCC)cc2)cc1` (stereo not given), the inhibition turned out to be 107% in assay [1], 106% in assay [2] and 109% in assay [3].

In the case of `CCCC(CNCc1ccc(Cl)c(C(F)(F)F)c1)CNc1nc2cnccc2[nH]1` (stereo not given), the inhibition in assay [1] amounted to 13.5%; in assay [2], 11.9%; in assay [3], 8.76%.

Turning to `COc1cc2nc(NCC3CCCCC3)nc(NCc3ccccc3)c2cc1OC`, the inhibition in assay [1] came to 3.26%; in assay [2] it was 4.81%; in assay [3], 0.32%.

Regarding `COc1cc(NC(=O)/C=C/c2cc(F)cc(F)c2F)cc(OCCN2CCCCC2)c1`, the figures for the inhibition in assay [1], in assay [2] and in assay [3] were 5.16%, 3.35% and 4.25%, respectively.

Consider `COc1ccc(CN2CCC(CNCC(c3ccccc3)c3ccccc3)CC2)cc1`, for which the inhibition in assay [1] is 3.54%; in assay [2], 3.87%; in assay [3], 2.23%.

For `Cc1cc(NC(=O)c2ccco2)ccc1OC1CCN(Cc2ccc(C#N)cc2)CC1`, the inhibition in assay [1] amounted to 1.63%; in assay [2] it was 1.09%; in assay [3], 1.11%.

With `COc1cccc2cc(C(=O)N[C@@H](CC(C)C)C(=O)NC(/C=N/NC(=O)c3ccccc3)CCc3ccccc3)oc12` (stereo not given in full), the inhibition is -0.59% in assay [1], 2.83% in assay [2] and 0.75% in assay [3].

`COc1ccc(CN2CCC(Oc3cccc(NC(=O)c4ccc(C(F)(F)F)cc4)c3)CC2)cc1`: the results for the inhibition in assay [1], in assay [2] and in assay [3] were 0.69%, 1.18% and 3.45%, respectively.

For `FC(F)(F)Oc1ccc(-c2cnc3ccc(NCc4ccncc4)nn23)cc1`, the figures for the inhibition in assay [1], in assay [2] and in assay [3] were 2.41%, 3.58% and -1.87%, respectively.

For the compound `N#Cc1cccc(CN2CCCN(Cc3cccc(C(=O)Nc4ccc(Cl)cc4)c3)CC2)c1`, the inhibition in assay [1] is 0.81%; in assay [2], 0.19%; in assay [3], 0.64%.

`COc1ccc(Cl)c(CC2c3cc(O)c(Cl)cc3CCN2C)c1` (stereo not given): the inhibition in assay [1] is -0.53%; in assay [2], -0.87%; in assay [3], -1.58%.

Turning to `CCN(CC)CCNc1ccnc2[nH]c3ccc([N+](=O)[O-])cc3c12`, the figures for the inhibition in assay [1], in assay [2] and in assay [3] were 3.68%, 3.92% and 3.99%, respectively.

Usually inhibition stands for the relative decrease from the control value, in per cent.
